These results are taken from ChEMBL document CHEMBL3988442, “University of Dundee, Small-Polar-MMV Screening Library” (2021).

Holding throughout (design): scale not given: direction of the effect not stated beside the values
The target of assay [1] is Protein translocase subunit SecA (Escherichia coli (strain K12)) (UniProt P10408). The assay is described as follows: Assay to Identify E. coli SecA ATPase Inhibitors. Type of assay: functional. As to conditions: 30 µM.
Assay [2] deals with T1, Ubiquitin-activating enzyme e1, putative (Leishmania donovani (strain BPK282A1)) (UniProt E9BSI1).
T1 sequence (whole entry): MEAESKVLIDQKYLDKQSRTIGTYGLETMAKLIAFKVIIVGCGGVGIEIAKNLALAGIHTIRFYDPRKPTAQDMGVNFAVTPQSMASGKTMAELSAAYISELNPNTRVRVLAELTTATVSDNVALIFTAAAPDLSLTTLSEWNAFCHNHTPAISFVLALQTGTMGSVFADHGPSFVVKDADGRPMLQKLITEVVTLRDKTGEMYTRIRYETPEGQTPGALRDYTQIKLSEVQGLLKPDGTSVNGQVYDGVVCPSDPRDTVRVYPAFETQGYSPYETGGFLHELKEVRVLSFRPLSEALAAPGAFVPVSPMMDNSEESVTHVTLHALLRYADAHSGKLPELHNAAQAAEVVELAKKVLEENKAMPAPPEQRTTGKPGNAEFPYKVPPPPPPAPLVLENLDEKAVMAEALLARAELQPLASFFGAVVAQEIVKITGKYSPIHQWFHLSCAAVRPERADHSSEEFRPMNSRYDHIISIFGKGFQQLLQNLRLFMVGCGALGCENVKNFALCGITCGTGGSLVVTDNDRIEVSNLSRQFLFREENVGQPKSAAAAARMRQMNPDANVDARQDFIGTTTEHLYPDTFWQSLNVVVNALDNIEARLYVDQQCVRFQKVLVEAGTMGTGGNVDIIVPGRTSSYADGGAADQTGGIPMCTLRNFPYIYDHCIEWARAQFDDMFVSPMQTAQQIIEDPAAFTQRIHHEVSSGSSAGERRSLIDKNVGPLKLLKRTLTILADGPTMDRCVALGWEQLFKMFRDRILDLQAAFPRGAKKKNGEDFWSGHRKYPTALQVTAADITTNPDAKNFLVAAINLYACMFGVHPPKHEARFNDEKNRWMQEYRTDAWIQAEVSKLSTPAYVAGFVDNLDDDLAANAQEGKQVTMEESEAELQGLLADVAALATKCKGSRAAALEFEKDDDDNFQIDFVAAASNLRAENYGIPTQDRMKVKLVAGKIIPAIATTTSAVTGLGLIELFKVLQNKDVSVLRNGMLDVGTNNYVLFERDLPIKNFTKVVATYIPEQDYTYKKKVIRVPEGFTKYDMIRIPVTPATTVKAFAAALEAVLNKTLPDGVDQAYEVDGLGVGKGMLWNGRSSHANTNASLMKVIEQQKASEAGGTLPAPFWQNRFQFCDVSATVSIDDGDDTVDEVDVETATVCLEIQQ
The experiment in a line: Leishmania donovani Ubiquitin Activating Enzyme (LdE1). Format: functional. As to conditions: 30 µM.

The target in assay [3] is AMP-activated protein kinase, AMPK (Homo sapiens) (UniProt P54646+O43741+P54619+Q9UGJ0+Q9Y478+Q13131+Q9UGI9). The assay is described as follows: AMP-dependent Kinase enzyme assay. An in vitro enzyme assay that detects ADP turnover that is directly proportional to AMPK activity. This uses naive AMPK that is activated during the assay with MK-8722. Type of assay: functional. The note with it: 30 µM.

Assay [4] concerns the target Sialic acid-binding Ig-like lectin 9 (Homo sapiens) (UniProt Q9Y336). The experiment in a line: Hs-Siglec9 ALPHAscreen SOP 20170721. The note with it: 10 µM.
A further assay concerns Trypanosoma cruzi. The assay is described as follows: Trypanosoma cruzi phosphomannomutase and mannose-1-phosphate guanylyltransferase assay. As to conditions: 10 µM. Format: functional.
The target of assay [5] is T2, Arginase-2, mitochondrial (Homo sapiens) (UniProt P78540).
T2 sequence (whole entry): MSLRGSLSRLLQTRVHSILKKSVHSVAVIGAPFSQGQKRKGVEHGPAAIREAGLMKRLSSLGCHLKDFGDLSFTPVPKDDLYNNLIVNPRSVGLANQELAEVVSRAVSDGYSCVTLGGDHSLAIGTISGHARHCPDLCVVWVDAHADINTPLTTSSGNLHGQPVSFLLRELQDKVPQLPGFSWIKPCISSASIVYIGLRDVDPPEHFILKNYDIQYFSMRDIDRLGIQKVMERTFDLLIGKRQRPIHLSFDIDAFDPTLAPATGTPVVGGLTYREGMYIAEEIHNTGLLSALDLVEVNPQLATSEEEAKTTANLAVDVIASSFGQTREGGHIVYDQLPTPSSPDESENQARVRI
The experiment in a line: in vitro enzyme assay to detect the production of urea directly proportional to the activity of Arginase II. Also: in the data most compounds retested in dose-response had high values. Format: functional. The note with it: 33.3 µM.

The target of assay [6] is T3, Proteasome subunit beta (Trypanosoma cruzi) (UniProt O96673).
T3 sequence (whole entry): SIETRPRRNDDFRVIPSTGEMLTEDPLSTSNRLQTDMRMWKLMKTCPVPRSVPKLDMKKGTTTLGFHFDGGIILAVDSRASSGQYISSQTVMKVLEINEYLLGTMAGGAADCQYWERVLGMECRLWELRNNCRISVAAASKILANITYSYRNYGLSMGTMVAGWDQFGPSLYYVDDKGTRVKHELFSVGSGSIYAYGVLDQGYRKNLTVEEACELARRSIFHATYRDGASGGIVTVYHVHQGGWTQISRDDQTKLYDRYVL
The experiment in a line: Trypanosoma cruzi proteasome chymotrypsin-like activity (TcProtChymo) assay. Also: in the data most compounds retested in dose-response had high values. Type of assay: functional. As to conditions: 9.37 µM.

The species entered for the next assay is Homo sapiens. The experiment in a line: To identify inhibition of the IFN signalling (Jak-Stat) pathway via expression of an eGFP reporter gene under the control of an IFN-stimulated response element (ISRE) containing MxA promoter. Type of assay: functional. As to conditions: 30 µM.
For assay [7], the target named is T4, Tyrosyl-tRNA synthetase, putative (Trypanosoma cruzi (strain CL Brener)) (UniProt Q4DSP6).
T4 sequence (whole entry): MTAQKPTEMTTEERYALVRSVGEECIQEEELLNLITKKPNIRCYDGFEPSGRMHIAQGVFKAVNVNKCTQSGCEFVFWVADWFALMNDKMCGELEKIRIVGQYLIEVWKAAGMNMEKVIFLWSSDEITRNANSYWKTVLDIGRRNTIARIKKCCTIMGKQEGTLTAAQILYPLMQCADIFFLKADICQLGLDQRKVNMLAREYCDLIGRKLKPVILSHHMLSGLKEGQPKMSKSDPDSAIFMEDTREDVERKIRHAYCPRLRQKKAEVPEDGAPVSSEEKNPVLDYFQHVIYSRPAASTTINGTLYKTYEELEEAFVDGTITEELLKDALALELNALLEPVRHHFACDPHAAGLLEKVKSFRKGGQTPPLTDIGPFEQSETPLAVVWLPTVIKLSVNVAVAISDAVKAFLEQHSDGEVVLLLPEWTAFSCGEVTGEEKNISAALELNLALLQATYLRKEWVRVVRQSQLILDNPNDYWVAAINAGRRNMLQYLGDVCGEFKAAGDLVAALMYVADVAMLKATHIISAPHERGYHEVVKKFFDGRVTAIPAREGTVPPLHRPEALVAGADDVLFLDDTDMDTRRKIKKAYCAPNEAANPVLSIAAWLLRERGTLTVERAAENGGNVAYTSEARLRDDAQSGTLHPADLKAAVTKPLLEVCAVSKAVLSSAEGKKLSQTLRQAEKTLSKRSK
The assay is described as follows: Trypanosoma cruzi tyrosyl tRNA synthetase (TcYRS) _High Tyrosine SOP. Also: in the data most compounds retested in dose-response had high values. The note with it: 30 µM. Format: functional.

Assay [8] concerns the target T4, Tyrosyl-tRNA synthetase, putative (Trypanosoma cruzi (strain CL Brener)). The experiment in a line: Trypanosoma cruzi tyrosyl tRNA synthetase (TcYRS) SOP. Format: functional. The note with it: 30 µM.
Assay [9] concerns the target Chromo domain-containing protein 1 (Saccharomyces cerevisiae (strain ATCC 204508 / S288c) (Baker's yeast)) (UniProt P32657). The experiment in a line: ScCHD-1 Enzyme Inhibition Assay. Also: in the data most compounds retested in dose-response had high values. Format: functional. The note with it: 30 µM.

For some of these results: Measured potencies and affinities stand elsewhere.

Sequence of Protein translocase subunit SecA (Escherichia coli (strain K12)) (P10408 whole entry): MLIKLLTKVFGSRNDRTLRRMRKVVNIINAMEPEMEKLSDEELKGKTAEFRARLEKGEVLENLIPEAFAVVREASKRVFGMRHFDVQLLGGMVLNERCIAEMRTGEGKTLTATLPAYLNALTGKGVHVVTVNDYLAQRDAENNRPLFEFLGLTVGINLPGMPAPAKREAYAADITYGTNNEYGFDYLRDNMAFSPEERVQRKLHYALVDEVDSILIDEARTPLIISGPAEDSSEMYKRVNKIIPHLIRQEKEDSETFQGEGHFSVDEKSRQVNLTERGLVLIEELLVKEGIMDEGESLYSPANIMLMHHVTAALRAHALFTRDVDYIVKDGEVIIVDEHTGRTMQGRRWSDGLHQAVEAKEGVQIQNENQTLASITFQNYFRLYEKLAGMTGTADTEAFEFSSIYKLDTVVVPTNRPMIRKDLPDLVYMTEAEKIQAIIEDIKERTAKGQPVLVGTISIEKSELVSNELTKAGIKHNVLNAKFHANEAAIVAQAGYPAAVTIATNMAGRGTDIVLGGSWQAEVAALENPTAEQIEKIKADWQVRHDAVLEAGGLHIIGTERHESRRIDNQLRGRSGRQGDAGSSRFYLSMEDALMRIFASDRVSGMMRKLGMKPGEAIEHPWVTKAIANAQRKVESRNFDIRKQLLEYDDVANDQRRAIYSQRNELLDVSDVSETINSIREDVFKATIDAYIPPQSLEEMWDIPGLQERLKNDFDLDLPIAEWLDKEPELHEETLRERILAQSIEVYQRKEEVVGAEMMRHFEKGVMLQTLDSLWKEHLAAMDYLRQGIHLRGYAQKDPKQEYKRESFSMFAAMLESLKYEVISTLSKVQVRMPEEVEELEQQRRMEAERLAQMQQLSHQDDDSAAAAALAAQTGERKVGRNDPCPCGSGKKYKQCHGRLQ
Sequence of Chromo domain-containing protein 1 (Saccharomyces cerevisiae (strain ATCC 204508 / S288c) (Baker's yeast)) (P32657 whole entry, the tested form may be a part): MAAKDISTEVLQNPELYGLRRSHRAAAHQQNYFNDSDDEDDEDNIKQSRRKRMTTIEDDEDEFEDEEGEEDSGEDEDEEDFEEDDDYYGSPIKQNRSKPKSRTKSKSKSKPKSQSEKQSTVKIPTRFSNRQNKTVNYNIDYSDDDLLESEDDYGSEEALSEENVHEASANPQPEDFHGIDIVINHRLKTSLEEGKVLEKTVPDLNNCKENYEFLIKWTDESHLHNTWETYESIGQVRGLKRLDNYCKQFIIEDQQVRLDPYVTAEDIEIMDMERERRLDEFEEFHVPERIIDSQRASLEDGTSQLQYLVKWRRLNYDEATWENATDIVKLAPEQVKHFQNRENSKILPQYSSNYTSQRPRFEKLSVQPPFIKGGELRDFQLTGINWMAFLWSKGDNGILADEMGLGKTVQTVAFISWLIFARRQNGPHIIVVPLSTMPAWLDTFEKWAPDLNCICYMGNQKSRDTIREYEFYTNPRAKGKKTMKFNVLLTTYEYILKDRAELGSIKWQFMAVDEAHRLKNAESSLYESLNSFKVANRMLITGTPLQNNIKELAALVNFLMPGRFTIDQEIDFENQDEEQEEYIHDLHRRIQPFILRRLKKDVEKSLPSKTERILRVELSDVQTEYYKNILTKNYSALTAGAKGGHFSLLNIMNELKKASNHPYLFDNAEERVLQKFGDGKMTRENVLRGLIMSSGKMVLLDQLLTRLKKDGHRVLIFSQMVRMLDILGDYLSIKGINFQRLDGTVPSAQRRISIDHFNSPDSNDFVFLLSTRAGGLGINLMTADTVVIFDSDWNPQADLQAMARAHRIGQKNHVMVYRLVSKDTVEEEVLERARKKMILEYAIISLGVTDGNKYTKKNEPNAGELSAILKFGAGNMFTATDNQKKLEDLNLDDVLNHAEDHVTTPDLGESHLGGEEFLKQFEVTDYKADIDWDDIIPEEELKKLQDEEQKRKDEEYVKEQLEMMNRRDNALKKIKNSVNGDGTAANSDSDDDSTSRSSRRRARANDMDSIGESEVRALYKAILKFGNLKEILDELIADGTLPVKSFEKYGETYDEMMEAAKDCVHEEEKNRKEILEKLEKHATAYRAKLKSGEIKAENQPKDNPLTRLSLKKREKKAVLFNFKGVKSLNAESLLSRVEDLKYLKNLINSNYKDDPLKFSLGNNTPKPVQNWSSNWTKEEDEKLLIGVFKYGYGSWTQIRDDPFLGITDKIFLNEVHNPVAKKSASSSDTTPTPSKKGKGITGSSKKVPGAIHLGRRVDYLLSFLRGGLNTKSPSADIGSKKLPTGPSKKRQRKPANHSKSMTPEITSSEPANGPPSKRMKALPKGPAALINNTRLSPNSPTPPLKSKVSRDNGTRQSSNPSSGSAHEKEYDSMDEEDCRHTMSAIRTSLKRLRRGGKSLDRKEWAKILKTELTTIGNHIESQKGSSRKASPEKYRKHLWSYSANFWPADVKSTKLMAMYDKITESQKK
Sequence of Sialic acid-binding Ig-like lectin 9 (Homo sapiens) (Q9Y336 whole entry): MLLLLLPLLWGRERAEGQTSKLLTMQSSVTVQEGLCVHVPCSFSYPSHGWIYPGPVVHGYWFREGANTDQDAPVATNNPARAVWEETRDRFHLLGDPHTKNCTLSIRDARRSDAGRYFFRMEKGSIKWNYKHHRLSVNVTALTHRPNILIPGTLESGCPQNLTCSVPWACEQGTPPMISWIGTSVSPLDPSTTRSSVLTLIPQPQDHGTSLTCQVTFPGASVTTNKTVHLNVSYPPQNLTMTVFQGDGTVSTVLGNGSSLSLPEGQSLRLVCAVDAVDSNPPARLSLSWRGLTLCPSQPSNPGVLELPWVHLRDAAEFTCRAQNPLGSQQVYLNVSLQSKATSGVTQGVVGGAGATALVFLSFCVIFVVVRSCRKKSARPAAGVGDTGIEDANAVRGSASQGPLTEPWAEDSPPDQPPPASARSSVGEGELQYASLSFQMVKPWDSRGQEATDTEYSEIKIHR

As for `Cc1cccc(CS(=O)(=O)NCC(O)Cc2ccccc2)c1` (stereo not drawn), the Percent Effect was -3.31% in assay [1]; 5.48% in [2]; -2.41% in [3]; 8.56% in assay [4]; 3.33% in the assay with Trypanosoma cruzi; 10.4% in [5]. Also, the Percent Effect was 11.2% in assay [6]; 7.9% in the assay listed under Homo sapiens; 5.38% in assay [7]; 12.5% in [8]; -5.28% in assay [9].

As to `Cc1cccc(C)c1NC(=O)CCNC(=O)c1ccoc1`, the Percent Effect in assay [1] is -3.75%; in [2], 18.2%; in assay [3], 5.22%; in assay [4], -2.96%; in the assay on Trypanosoma cruzi, 1.27%; in assay [5] it was 0.21%. Besides, the Percent Effect in [6] was 20.3%; in the assay listed under Homo sapiens, 16%; in [7] it was 10.5%; in [8], 14.1%; in assay [9], -8.58%.

Consider `Cc1cc(CC(=O)NCc2ccnc(OCC(F)(F)F)c2)no1`, for which the Percent Effect in assay [1] is -9.52%; in assay [2] it was -5.26%; in assay [3], 3.73%; in [4], -4.53%; with Trypanosoma cruzi it was -6.2%; in assay [5], -0.766%. Also, the Percent Effect in [6] is 2.84%; in the assay filed under Homo sapiens, 30.8%; in assay [7] it was 0.49%; in assay [8] it was 0%; in assay [9], -5.08%.

For `Cc1cc(N2CCC3(CCC(=O)N(CC4CC4)C3)CC2)nc(N)n1`, the Percent Effect in assay [1] is -4.29%; in assay [2] it was 5.41%; in assay [3], -2.2%; in assay [4], 5.16%; in the assay with Trypanosoma cruzi, -0.88%; in [5], -1.74%. Besides, the Percent Effect was 8.15% in assay [6]; 7.43% in the assay filed under Homo sapiens; 9.68% in assay [7]; 8.64% in [8]; -3.15% in assay [9].

In the case of `CO[C@H]1CCN(c2ncccn2)[C@H]1Cc1ccccc1`, the Percent Effect was 1.4% in [1]; 2.6% in assay [2]; -1.1% in [3]; 7.23% in assay [4]; -3.25% with Trypanosoma cruzi; -13.8% in assay [5]. The Percent Effect in [6] was 16%; in the assay listed under Homo sapiens, 13.8%; in assay [7], 5.38%; in assay [8], 8.64%; in [9] it was -1.72%.

For `CN(Cc1cncnc1)Cc1cn2c(n1)CN(C1CCOC1)CC2` (stereo not drawn), the Percent Effect in assay [1] was -2.37%; in [2] it was 5.33%; in assay [3] it was -0.62%; in assay [4], 5.52%; with Trypanosoma cruzi it was -2.51%; in assay [5], -21.7%. The Percent Effect was 8.38% in assay [6]; 8.32% in the assay listed under Homo sapiens; 5.21% in [7]; 12.5% in assay [8]; -5.82% in assay [9].

As to `N#CCCN(C(=O)CN1CCCC1C1CCCCC1)c1ccccc1` (stereo not drawn), the Percent Effect in [1] is -2.43%; in assay [2], 0%; in [3], -4.92%; in [4], 3.65%; in the assay with Trypanosoma cruzi it was -1.56%; in [5], 2.5%. In addition, the Percent Effect is 15.1% in assay [6]; 17.1% in the assay filed under Homo sapiens; 12.9% in [7]; 8.54% in [8]; 0.924% in assay [9].

Turning to `O=C(Nc1cc(C(F)(F)F)c[nH]c1=O)c1ccco1`, the Percent Effect in [1] is -2.24%; in [2], -2.63%; in assay [3] it was 19.1%; in assay [4], 5.92%; with Trypanosoma cruzi, 0.28%; in [5], -15.5%. Also, the Percent Effect in assay [6] was 10.9%; in the assay filed under Homo sapiens it was -15.5%; in assay [7], 6.4%; in assay [8], 6.17%; in assay [9] it was 0.552%.
